# Assay outcomes as filed in PubChem BioAssay.
# Shown are actives, neighbours in structure and some others; about 6.9% of the full set was active somewhere.
# Giardia kill = Giardia lamblia killing; activity change, % at 7.66 µM, hits read low; actives 0.15% (n = 340,000); AID 540267; Giardia lamblia trophozoite viability; in the data active = activity change below about -80%; inconclusive = between about -30% and that limit;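 also: parasites exposed to compound for two days anaerobically before the ATP read; % is scaled to controls: 0 for no effect and ±100 for the full control effect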
#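 Media and compound were dispensed first, then trophozoites at 100 cells/well; plates sat 48 hrs at 37 deg C without oxygen before ATP luminescence reagent was added and read after 15-30 min at room temperature.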
# KB-3-1 cytotox = KB-3-1 parental cell cytotoxicity; Potency, µM (titrated, usually from 46.1 µM), usual class: cytotoxic; KB-3-1 viability, CellTiter-Glo ATP luminescence, 72 h; actives 1.4% (n = 400,000); also: potency is read from the fitted curve at half-maximal effect; % is scaled to controls: 0 for no effect and ±100 for the full control effect; nearly all actives have a fitted effect of over 60% in size
#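 Multi-concentration cytotoxicity screen in KB-3-1 cells grown in DMEM lacking phenol red with 10% FBS. After 72 h at 37 °C with compound, ATP-dependent luminescence was recorded.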
# MCF10A rereplic = DNA re-replication induction in MCF 10a cells; MCF 10A DNA re-replication, Hoechst nuclear intensity, 48 h; Potency, µM (highest dose often 46.1 µM), inactives show top-dose activity, positive = re-replication, actives largely listed as activators; actives 2.9% (n = 350,000); also: potency is read from the fitted curve at half-maximal effect; % of control where 0% means no effect; nearly all actives have a fitted effect of over 50% in size
# KB-V1 MDR tox = KB-V1 MDR subline cytotoxicity | KB-V1 MDR cells viability, CellTiter-Glo, 72 h | Potency, µM (titrated, usually from 46.1 µM), hits mostly cytotoxic | actives 3.4% (n = 400,000) | AID 1347076; also: potency is read from the fitted curve at half-maximal effect; % is scaled to controls: 0 for no effect and ±100 for the full control effect; nearly all actives have a fitted effect of over 60% in size
#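 In this primary screen, KB-V1 cells overexpressing P-gp are incubated with library compounds (lowest to highest concentration) for 72 h at 37 degrees C before a luminescent ATP viability read.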
# SW480 rereplic = induces DNA re-replication in SW480 colon adenocarcinoma cells; SW480 DNA re-replication, Hoechst DNA content imaging, 48 h; Potency, µM (highest dose often 46.1 µM), for inactives: top-dose re-replication activation, most hits filed as activators; actives 1.8% (n = 340,000); AID 624297; also: potency is read from the fitted curve at half-maximal effect; % of control where 0% means no effect; nearly all actives have a fitted effect of over 55% in size
#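 250 cells/well; 23 nL cpd via pin tool; 48 hr, 37 C, 5% CO2; Hoechst 40 min; imager read of total nuclear intensity, ex 405/em 500-530 nm.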
# S-ASM inh = human S-ASM enzyme inhibition; P17405; placental ASM, HMU-PC fluorogenic substrate, 60 min; Potency, µM (highest dose often 57.5 µM), for inactives: top-dose activity change, negative = inhibition, actives largely listed as inhibitors; actives 0.006% (n = 340,000); also: potency is read from the fitted curve at half-maximal effect
# Target sequence (P17405 47-631 limits assumed): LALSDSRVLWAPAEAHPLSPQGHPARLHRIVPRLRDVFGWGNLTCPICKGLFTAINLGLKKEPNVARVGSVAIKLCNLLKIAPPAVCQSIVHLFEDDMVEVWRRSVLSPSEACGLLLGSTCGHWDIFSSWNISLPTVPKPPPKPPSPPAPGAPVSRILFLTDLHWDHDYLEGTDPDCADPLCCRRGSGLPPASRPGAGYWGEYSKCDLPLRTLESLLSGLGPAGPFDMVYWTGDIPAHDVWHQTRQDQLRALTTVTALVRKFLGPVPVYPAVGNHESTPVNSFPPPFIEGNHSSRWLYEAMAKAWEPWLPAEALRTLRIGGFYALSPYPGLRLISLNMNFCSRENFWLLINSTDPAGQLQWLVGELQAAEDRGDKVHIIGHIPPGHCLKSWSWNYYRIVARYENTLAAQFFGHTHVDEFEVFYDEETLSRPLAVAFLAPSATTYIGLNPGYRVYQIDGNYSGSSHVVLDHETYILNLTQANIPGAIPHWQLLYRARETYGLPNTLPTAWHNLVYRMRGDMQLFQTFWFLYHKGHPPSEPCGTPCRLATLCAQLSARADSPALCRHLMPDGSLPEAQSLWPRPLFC
#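 Fluorogenic HMU-PC substrate (9 uM final) is turned over by placental ASM in 60 min at 37 C after a 10 min compound preincubation. Reaction ended by alkaline stop (pH 10), with fluorescence read at 386/447 nm.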
# An asterisk follows results filed as active; i = inactive; ? = inconclusive; . = not tested or not shown; ! = not active in a repeat; [ ] = remark or other dose. Unless noted, calls follow the shape of the dose curve; as a rule, active = well fitted curve in the direction sought with a large enough effect; inconclusive = small, poorly fitted or top-dose-only effect, or another doubt; inactive = no such curve, though single readings can be large; an effect the other way counts as inactive or inconclusive.
SMILES,Giardia kill,KB-3-1 cytotox,MCF10A rereplic,KB-V1 MDR tox,SW480 rereplic,S-ASM inh
CC(=O)N/N=C/c1cc(C(C)(C)C)cc(/C=N/NC(C)=O)c1O,9,i,15µM*,?,3.3µM*,12%
CCCOc1ccc(C2C(C(=O)OC)=CN(CCOC)C=C2C(=O)OC)cc1,-3,i,6%,i,-1%[9.22 µM],i
COc1cc(C2CC(=O)Nc3c2c(=O)n(C)c2ncnn32)cc(OC)c1OC (centres undefined),.,i,.,i,.,.
Cc1nc(Cl)c(C(=O)NC(=O)Nc2cccc(C(F)(F)F)c2)c(C)c1[N+](=O)[O-],-9,10µM*,18%,?,?,-13%
CC(=O)c1cc(C(=O)Nc2cccc(C)c2)c2ccccn12,.,i,.,i,.,.
CC(=O)c1ccc(NC(=O)CC2Sc3ccccc3NC2=O)cc1 (centres undefined),.,i,.,i,.,.
CN1C(=O)N(CC(=O)N2CCN(S(=O)(=O)c3ccc(Cl)s3)CC2)C(=O)C12CCCCC2,-12,i,24%,15µM*,4%,7%
CC(C)OC(=O)CC(=O)CSc1nc2c(cc1C#N)CCC2,-21,i,?,i,10%,59%
Cc1ccc(-c2cc(-c3ccc(C)o3)nc(N)c2C#N)cc1,-9,i,?,i,23µM*,i
O=C(Cn1c(=O)nc(-c2ccccc2)c2cc(Cl)ccc21)NCCCc1ccccc1,.,i,.,i,.,.
CN(CC(=O)NCc1ccc(Cl)cc1)S(=O)(=O)c1ccc2c(c1)c(=O)n(C)c(=O)n2C,.,i,.,i,.,.
Cc1ccc(C(=O)NNC(=O)CSc2nnc3c(n2)[nH]c2ccc(C)cc23)cc1,3,i,-5%,i,2%,1%
COc1ccc2nc3c(cc2c1)c(NC(=O)C1CCCO1)nn3CC(C)C (centres undefined),-5,i,7%,i,?,i
N=c1c(C(=O)NCCN2CCOCC2)cc2c(=O)n3ccccc3nc2n1CCc1ccccc1,-1,i,?,i,10µM*,470%
CCNC(=S)NNC(=O)c1ccccc1Cl,0,i,?,i,-38%,4%
CSc1ccc(C(=O)C2CCCN(C(=O)c3ccc4c(c3)no[n+]4[O-])C2)cc1 (centres undefined),3,i,18µM*,?,-3%,-6%
COc1cccc(CN(C)C(=O)CSC(C)C(=O)Nc2cc(C)on2)c1OC (centres undefined),-1,i,-1%,i,0%,-2%
CCN(CC)c1ccc(NC(=O)c2ccc(=O)[nH]c2)cc1S(=O)(=O)Nc1ccccc1OC,6,10µM*,?,i,?,-12%
COc1cc(OC)c(NS(=O)(=O)c2ccc3c(c2)NC(=O)CCS3)cc1Cl,.,18µM*,.,?,.,.
CC(=O)Nc1cccc(-c2ccnc3c2CC(C)(C(=O)NCCc2ccccc2)O3)c1 (centres undefined),.,4.1µM*,.,?,.,.
CCN(CC)C(=O)c1cccc(-c2csc(C(C)(O)c3ccc(OC)cc3)n2)c1 (centres undefined),.,12µM*,.,?,.,.
COc1ccc(C2CC(c3ccccc3)=NN2c2ccc(C(N)=O)cc2)cc1 (centres undefined),10,i,?,i,21µM*,i
COc1ccc(-n2nc3cc(C)c(N)cc3n2)cc1Cl,18,i,3.3µM*,i,15µM*,i
COC(=O)c1c[nH]n2c(=O)c(Cl)c(C)nc12,-2,i,?,i,-4%,6%
CC1(C)Cc2c(c(N3CCOCC3)nc3sc(C(=O)Nc4ccc(Cl)cc4)c(N)c23)CO1,7,16µM*!,?,?,20%,145%
SMILES,Giardia kill,KB-3-1 cytotox,MCF10A rereplic,KB-V1 MDR tox,SW480 rereplic,S-ASM inh
C[C@H](CO)N1C[C@H](C)[C@@H](CN(C)C(=O)Nc2ccc(C(F)(F)F)cc2)Oc2c(NC(=O)NC3CCCCC3)cccc2C1=O,-19,?,3.3µM*,i,-46%,-24%
COc1cc(OC)cc(-c2cc3nc(C)c(CCC(=O)NC(C)CCc4ccco4)c(C)n3n2)c1 (centres undefined),5,i,?,i,-3%,-7%
O=c1c2ccccc2nc(-c2ccoc2)n1CCc1ccccc1,6,?,?,12µM*,8%,-3%
COc1ccc(S(=O)(=O)N(Cc2ccccc2)c2ccccc2C(=O)O)cc1,0,i,4%,i,4%[9.22 µM],4%
COc1ccc2c(c1)O[C@@H](c1ccc3c(c1)OCO3)[C@H](OC(=O)Nc1cc(OC)c(OC)c(OC)c1)C2=O,.,.,3.7µM*,.,16µM*,.
Cc1ccc(NC(=S)NCCSc2ccc(Cl)cc2)c(C)c1,3,i,23µM*,i,?,-3%
CC1CCCCN1S(=O)(=O)c1ccc2c(c1)oc(=O)n2CC(=O)Nc1ccc(Cl)cc1 (centres undefined),.,i,.,i,.,.
COc1ccc(S(=O)(=O)N(CCc2ccccc2)CC(=O)N/N=C/c2ccc3c(c2)OCO3)cc1,-4,?,1%,4.6µM*,?,-3%
COc1ccc(Nc2nc(OC)nc(OC)n2)cc1,13,i,-4%,i,1%,-3%
COc1cccc(NC(=O)CN(C)CC(=O)Nc2ccc(C)c(S(=O)(=O)N3CCOCC3)c2)c1,-2,i,-2%,?,1%,0%
O=C(CNC(=O)c1ccccc1Cl)OCc1cc(=O)n2nc(C3CC3)sc2n1,.,i,.,i,.,.
Nc1ccc(CCn2ccnc2)cc1,-22,i,5%,i,-9%,2%
CC1CCCN(S(=O)(=O)c2ccc3c(c2)n(C)c(=O)c(=O)n3C)C1 (centres undefined),-22,i,14%,i,-3%,-1%
COc1ccc(C2=C(C)C(=O)N(Cc3ccc(C(=O)Nc4ccc(F)cc4C)cc3)S2(=O)=O)cc1,.,4.6µM*,.,i,.,.
CC(C)C(=O)NNC(=O)CSc1ncnc2c1cnn2-c1ccccc1Cl,-5,i,7%,?,10%,-1%
COc1ccc2c(c1)-c1nc(NC(=O)c3ccco3)sc1CC2,5,i,?,13µM*,4%,-9%
O=C(NCc1ccccc1)c1cc2nc(C3CC3)cc(C(F)(F)F)n2n1,-17,i,9%,23µM*,-2%,4%
O=C(Nc1ncc(Cc2ccc(SC(F)F)cc2)s1)c1ccccc1,-3,1.5µM*,?,2.1µM*,6.5µM*,-1%
CC(C)Oc1ccccc1C1(c2ccccc2)NC(=O)NC1=O (centres undefined),5,i,6%,i,-4%,3%
